The campaign covered roughly 300,000 compounds. About 37,000 (12%) were called active. The full list was thinned out, with actives kept by preference. Unmarked numbers belong to inactive results. Cut-off read from the data, not from the text of the source: active = max response mostly above about 13% (no sharp cut-off); inactive = mostly below about 14%.

The values below come from PubChem BioAssay AID2314 (National Center for Advancing Translational Sciences (NCATS), 2010).

The assay can be described thus: Cycloheximide Counterscreen for Small Molecule Inhibitors of Shiga Toxin. Note: read at 38.3 µM for the half of the compounds with a filed dose; 0% is about no effect. The settings on record: cell reporter, cycloheximide protein synthesis inhibition counterscreen; stronger effect = higher value.
Take `OCCN(Cc1ccccc1)Cc1ccc(Cl)cc1`: the max response is -2.21%. The value for `Cc1ccc([N+](=O)[O-])c(OCCCNCC(C)O)c1` (stereo unspecified) was 17.1%. Turning to `O=C(Cn1ccc2cc(S(=O)(=O)N3CCCC3)ccc21)NCc1ccccc1`, the max response was 12.1%. Under `S=C(Nc1ccc(Br)cc1Cl)NC1CCN(Cc2ccccc2)CC1` stands -4.37%; under `COc1ccccc1N1CCN(C(=O)c2ccc(NC3=NC4CS(=O)(=O)CC4S3)cc2)CC1` (stereo unspecified), 6.59%; under `CCN1CCN(c2sc(S(C)(=O)=O)nc2S(=O)(=O)c2ccc(Cl)cc2)CC1`, 13.5%. Under `CC(c1ccco1)N(C(=O)Nc1ccccc1)C1CCCCC1` (stereo unspecified) stands 14.3% (active). Under `CCS(=O)(=O)c1ccc(O)c(NC(=O)COc2ccc(Cl)cc2)c1` stands -2.47%; under `Cc1ccc(C(C(=O)NCC2CCCO2)N(C(=O)c2snc(C(N)=O)c2N)c2ccc(C(C)C)cc2)o1` (stereo unspecified), 8.94%; under `CC(C)[C@H](NC(=O)N1CCn2c1nc1ccccc12)C(=O)NCCc1ccccc1`, 11.9%. `Cn1c(=NC(=O)c2cnccn2)sc2ccccc21`: the max response was 26% (active). Under `CCC(=O)Nc1cccc(C2=NOC3(C2)C[C@@H](C(N)=O)N(C(=O)c2cc([N+](=O)[O-])cc([N+](=O)[O-])c2C)C3)c1` (stereo partly specified) stands 3.34%; under `CC(C)CNC(=O)COC(=O)/C=C/c1ccco1`, -2.86%. Regarding `CN(Cc1ccccc1)C(=O)c1ccc(COc2ccccc2)cc1`, the max response was 7.81%. `COc1ccc(CCOC(=O)CNC(=O)c2ccc(Cl)cc2Cl)cc1`: the max response was 7.31%. The value for `CCc1cc2c(N3CCN(c4nnc(CC)s4)CC3)ncnc2s1` was -4.57%; that for `COc1ccccc1OCc1nc2ccccc2s1` was 27.4% (active).

In the case of `Cn1nccc1C(=O)NC1CCCc2c1cnn2-c1ccccc1F` (stereo unspecified), the max response is -0.344%. The value for `COC(=O)c1ccc(CNC(=O)c2ccc3oc(C(C)C)nc3c2)cc1` was 49.5% (active).

On to `COC(=O)c1c(NC(C)=O)sc(C(=O)Nc2ccccc2OC)c1C`, for which the max response is -2%. On to `O=C(NCCCCc1ccccc1)C1CC(c2ccc([N+](=O)[O-])cc2)=NO1` (stereo unspecified), for which the max response was 1.79%. In the case of `CCCC(C)c1nnc(NC(=O)C2CC(=O)N(c3ccc(OCC)cc3)C2)s1` (stereo unspecified), the max response is -2.49%. The value for `O=C(NCCCN1CCOCC1)c1cc(-c2ccc(Cl)cc2)on1` was -2.13%; that for `CC(C)=CCc1c(O)c(CC=C(C)C)c2occ(-c3ccc(O)cc3)c(=O)c2c1O` was 10.9% (active); that for `CCc1ccccc1NC(=O)c1cc(-c2ccc3c(c2)OCO3)on1` was 4.1%. Consider `Cc1ccnc(NC(=O)C2CCN(S(=O)(=O)c3c(C)c(C)cc(C)c3C)CC2)c1`, for which the max response is 13.3% (active). Under `COc1ccccc1-c1nc(SC)n[nH]1` stands 23.3% (active); under `CC1=C(C(=O)OC2CCCCC2)C(c2cccnc2)n2ncnc2N1` (stereo unspecified), -3.65%. The value for `O=C(NCCN1CCOCC1)/C(=C/c1ccc(F)cc1)NC(=O)c1ccccc1` was -4.36%.

As to `COc1ccc(N2C(=O)c3ccccc3NC2c2ccc(OC)c(CN3CCOCC3)c2)cc1` (stereo unspecified), the max response was 28.2% (active). `Cc1ccc(Cl)cc1NC(=O)C1CCN(S(C)(=O)=O)CC1`: the max response is 8.41%. `C/C(=C\C(=O)c1ccc(Br)cc1)N1CCCCC1`: the max response is -3.58%. Under `Fc1cccc2ncnc(OCc3ccccc3)c12` stands 6.13%. Regarding `CCC1CCCCN1CCCNC(=O)c1cc2c(Cl)nc3ccccc3c2s1` (stereo unspecified), the max response was -11.5%. The value for `COc1cc(N/C=C2\CC(=O)NC(C)=C2C#N)cc(OC)c1OC` was -2.39%; that for `CC(C)c1nc(SCC(=O)Nc2cccc(C(=O)O)c2)c2c3c(sc2n1)CCCC3` was 2.36%.

Take `Cc1nc2ccccc2c(=O)n1NC(=O)c1ccccc1`: the max response was -1.37%. Regarding `Cc1ccc(N2C(=O)CN=C2Nc2nc(C)cc(C)n2)cc1`, the max response was -2.81%. As to `CCOC(=O)C1(Cc2cccc(OC)c2)CCCN(C(=O)CCSC)C1` (stereo unspecified), the max response was 28.4% (active).

Turning to `C[C@H](NC(=O)[C@@H]1Cc2ccccc2CN1C(=O)OC(C)(C)C)C(=O)NC1CCCC1`, the max response was 0.878%. Under `CC(C)Cc1cc(C(=O)Nc2cc(Br)ccc2O)no1` stands 31.8% (active). The value for `Cc1cc(/C=N/n2cnnc2)c(C)n1-c1cccc(C(=O)O)c1` was 4.01%; that for `CSc1nsc(SCC(=O)Nc2cc(C(=O)O)ccc2C)n1` was 1.8%; that for `O=C(CCNS(=O)(=O)c1cccs1)N1CCN(c2ccc(F)cc2)CC1` was -5.58%. The value for `COc1cc(C)c(C)cc1S(=O)(=O)N1CCCc2ccccc21` was 17.6% (active). In the case of `CCOC(=O)C1(CC2CCCCO2)CCN(Cc2nc(-c3cccs3)oc2C)CC1` (stereo unspecified), the max response is -1.4%. The value for `Oc1ccc(/C=N/NC2=NCCCCC2)c(O)c1` was 42% (active). The value for `COc1ccc(-n2cnc3cc(C(=O)NC4CCCC4)ccc32)cc1` was -1.06%; that for `CCOC(=O)c1ccc(NC(=O)Cn2nnc(-c3ccc(C)cc3)n2)cc1` was -3.53%. Under `O=C(CSc1nccc(=O)[nH]1)Nc1ccc(N2CCOCC2)c(Cl)c1` stands -2.31%. In the case of `CN(c1ccccc1)c1ccc([N+](=O)[O-])c2nonc12`, the max response was 12% (active). Under `Cc1ccc(-c2cc(C(=O)N3CCc4ccccc4C3)no2)cc1` stands 10.4%; under `CCCCNC(=S)N/N=C1\CCCCc2ccccc21`, -5.15%; under `Nc1ccccc1Sc1ccc(C(F)(F)F)cc1[N+](=O)[O-]`, -0.845%. The value for `C=CCOc1ccc(/C=C2/C(=O)ON=C2C)cc1OCC` was -0.862%. Under `Cc1nn(CC(=O)Nc2ccc(F)cc2)c(=O)c2ccccc12` stands 6.83%; under `COC(=O)c1sccc1NC(=S)Nc1ccc(C)cc1`, 25.3%. As for `COCCNC(=O)C(c1ccc(C)cc1)N(C(=O)CCC(=O)Nc1ccccn1)c1cccc(C)c1` (stereo unspecified), the max response is -1.18%. The value for `CCS(=O)(=O)Nc1ccc(C2=NN(C(C)=O)C(c3cccs3)C2)cc1` (stereo unspecified) was 16%; that for `CCc1ccc2nc(Nc3ncc(C(C)=O)c(C)n3)nc(C)c2c1` was 4.49%; that for `COc1cc(CNc2ncn[nH]2)ccc1OCc1ccccc1C` was 36.9% (active). Consider `COc1cccc(C(O)c2nc3ccccc3n2C)c1` (stereo unspecified), for which the max response is -2.8%. Under `CC(C)c1ccc(NC(=O)Cn2ncc3ccccc32)cc1` stands 29% (active); under `CCCCN1C(=O)/C(=C2/Sc3ccc(Cl)cc3N2CC)SC1=S`, -0.782%. Turning to `O=C(c1cc(-c2ccc(Cl)cc2)on1)N1CCN(c2ccccc2)CC1`, the max response was 30.2% (active). Under `CO/N=C(\N)c1ccc([N+](=O)[O-])cc1` stands 0.264%; under `COc1ccc(C(=O)Nc2cccnc2)cc1C(=O)Nc1cccnc1`, -0.996%; under `CCNC(=O)N1CCCC(C(=O)c2ccc(-c3ccccc3)cc2)C1` (stereo unspecified), 35% (active).

For the molecule `COc1cc(NC(=O)CSc2ccc(-c3cccnc3)nn2)cc(OC)c1`, the max response is -2.34%. The value for `CC(C)CNS(=O)(=O)c1ccc(C(=O)Nc2ccc3c(c2)OCO3)cc1` was -0.729%; that for `CC(=O)N1CCN(C(=O)C2(NC(=O)Nc3ccc(C)cc3)CCCCC2)CC1` was 6.9%; that for `CC(NC(=O)C(C)(C)C)C(c1cccs1)N1CCN(Cc2ccccc2)CC1` (stereo unspecified) was 1.72%.

Turning to `CS(=O)(=O)c1ccc(Cl)c(NC(=O)Nc2ccccc2)c1`, the max response is -1.05%. Under `O=C(CC1SCCNC1=O)Nc1ccc(Cl)c(Cl)c1` (stereo unspecified) stands 17.5%; under `CCOC(=O)c1cnc(SCC(=O)Nc2ccccc2C(=O)OC)nc1N`, -1.91%; under `CCOc1ccc(-n2c(N)c(C(=O)NCC3CCCO3)sc2=S)cc1` (stereo unspecified), -1.47%. On to `O=C1C(=O)N(CCCN2CCOCC2)C(c2ccc([N+](=O)[O-])cc2)/C1=C(\O)c1ccc2c(c1)OCCO2` (stereo unspecified), for which the max response is 13.6%. For `CCOC(=O)C1(Cc2cccc(OC)c2)CCN(C(C)COC)CC1` (stereo unspecified), the max response was 12.7%.

In the case of `Cc1cc(S(=O)(=O)N2CCOCC2)ccc1OCC(=O)Nc1cccc(C(F)(F)F)c1`, the max response was -3.96%. The value for `CC(C(=O)NC1CCS(=O)(=O)C1)N1C(=O)/C(=C/c2ccc(Cl)cc2)SC1=S` (stereo unspecified) was 16.6%; that for `CCOC(=O)C1(CCOC)CCN(Cc2cc3ccccc3s2)CC1` was -0.534%. Take `O=C(CSCC(=O)Nc1cccc([N+](=O)[O-])c1)Nc1ccccc1`: the max response was 7.14%. The value for `COc1ccccc1C(=O)Nc1cccc(C(=O)N2CCOCC2)c1` was -2.39%; that for `CN(C(=O)CC1C(=O)NCCN1Cc1ccc(F)cc1Cl)C1CCCCC1` (stereo unspecified) was -2.54%. For the molecule `COc1ccc2nc(Nc3nc4cc5c(cc4s3)OCCO5)sc2c1`, the max response is 33.1% (active). The value for `COc1cccc(/C=N\Nc2nncc(-c3ccccc3)n2)c1` was 6.58%; that for `Cc1ccc2nc3c(cc(C(=O)NCCc4ccccc4)c(=N)n3CC3CCCO3)c(=O)n2c1` (stereo unspecified) was -3.51%. As for `COc1ccc(C(=O)n2nc(C)c(Br)c2C)cc1OC`, the max response was -2.74%. With `CC1=C(C(N)=O)C(c2ccc(F)cc2)n2nc(CCCO)nc2N1` (stereo unspecified), the max response is 5.22%. Under `FC(F)(F)c1nnc2c3ccccc3c(Cl)nn12` stands -3.49%; under `O=C(NCCOCc1ccc(Cl)cc1)c1ncn[nH]1`, -5.7%; under `Cc1ccccc1CSCC(=O)NC(=O)NC(C)(C)C`, 9.92%. Consider `COc1cccc(-n2nc(C(=O)N3CCN(Cc4ccccc4)CC3)c3ccccc3c2=O)c1`, for which the max response was 1.57%. The value for `Cc1occc1C(=O)NC1CCCN(Cc2ccc(CC(C)C)cc2)C1` (stereo unspecified) was 9.49%.

In the case of `O=C1C2N=NN(CC(=O)N3N=C(c4cccc5ccccc45)CC3c3ccccc3)C2C(=O)N1c1ccccc1` (stereo unspecified), the max response is -3.29%.

As for `O=C(Cc1ccccc1)N1CCN(S(=O)(=O)c2ccc([N+](=O)[O-])cc2)CC1`, the max response was -3.27%.
